# A selection: hits, their analogues and other compounds. The true share with any hit is near 3.7%.
# tim23-1 inh = inhibits growth of tim23-1 mutant yeast; 330,000 tested, 1.3% active; AID 463212; S. cerevisiae tim23-1 growth, BacTiter-Glo luminescence, 24 h; inhibition, % at 20 µM;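 active = growth inhibition of the mutant yeast at or above 50%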;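 note: temperature-sensitive mutant grown at 25 °C; plate controls were DMSO-treated mutant yeast for no effect and medium wells lacking yeast for full effect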
# TIM10 inh = TIM10 yeast growth inhibition; S. cerevisiae TIM10 strain growth, BacTiter-Glo luminescence, 24 h; inhibition, % at 10 µM; 330,000 tested, 1.4% active; AID 463195;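 active = inhibition of 40% or more at the single tested concentration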;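 note: wild-type TIM10 isogenic control strain grown at permissive 25 °C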
# PfHsp90 yeast 2 = growth inhibition of yeast expressing Plasmodium Hsp90 | S. cerevisiae expressing PfHsp90, BacTiter-Glo ATP, 48 h; yeast lacking PDR1 and PDR3 efflux regulators | inhibition, % at 9.4 µM | 310,000 tested, 0.32% active;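 active = every replicate shows inhibition above about 80%, whatever the replicate mean, limit read from the data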;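 note: 0% = DMSO neutral controls and 100% = 20 µM radicicol positive controls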
# tim10-1 inh = inhibits growth of tim10-1 mutant yeast. S. cerevisiae tim10-1 ts strain growth, BacTiter-Glo, 24 h. inhibition, % at 20 µM. 330,000 tested, 2.2% active;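 active = inhibition of at least 40%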;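 note: mutant grown at 25 °C; 0% = DMSO wells with yeast and 100% = wells holding no yeast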
# NALP3 yeast inh = inhibitors of NALP3 inflammasome in yeast; Yeast reconstituted NLRP3/ASC/caspase-1, beta-gal luminescence, 24 h; inhibition, % at 10 µM; 330,000 tested, 0.39% active; AID 2825;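 active = inhibition of 50% or more; inactive = inhibition below 50%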;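 note: plate controls were induced DMSO wells for no effect and uninduced yeast grown without galactose for full effect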
# tim10 confirm = confirmation of TIM10 yeast growth inhibitors. AID 463215. 4,600 tested, 63% active. inhibition, % at 10 µM. shares compounds with TIM10 inh. S. cerevisiae tim10 strain growth, BacTiter-Glo luminescence, 24 h;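 active = inhibition of yeast growth at or above a set limit in either of two replicates at 10 µM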;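 note: this counterscreen used the strain with wild-type TIM10; 0% = yeast with DMSO and 100% = medium wells lacking yeast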
# * = called active by the depositor; · = no result shown; ! = repeats disagree.
SMILES,tim23-1 inh,TIM10 inh,PfHsp90 yeast 2,tim10-1 inh,NALP3 yeast inh,tim10 confirm
Cc1ccc(S(=O)(=O)c2nc(Nc3nccs3)sc2Cl)cc1,18.1,48.1*,·,29.3,5.3,29.2
CCCc1[nH][nH]c(=O)c1C(c1ccccc1)C(C#N)C#N (stereo not drawn),37.9,26.9,·,20.3,14.2,·
COC(=O)CNC(=O)CSc1nc2sc(-c3ccccc3)cc2c(=O)n1-c1ccccc1,26.5,45.3*,-7.5,29.1,-5.3,38.0*
CC(=O)c1sc(N/N=C\c2cccc(Br)c2)nc1C,44.3,40.9*,-26.6,37.5,-28.5,-11.1
CNC(=O)c1ccsc1NC(=O)c1ccccc1,-20.6,10.8,-1.8,-14.9,40.9,·
COc1ccc(CNC(=S)Nc2cc(C)cc(C)c2)cc1,14.6,41.0*,-3.4,26.7,-6.0,-15.4
CCN(CC)C(=O)Oc1ccc2c(=O)c(-c3ccc(OC)cc3)c(C)oc2c1,33.5,45.1*,·,36.3,18.9,30.0
NC(=O)CC[C@H](NC(=O)OCc1ccccc1)C(=O)OCc1ccc(Cl)cc1,13.9,45.5*,-3.0,15.3,18.7,-10.1
COc1ccc(NC(=O)c2ccc(NC(=O)c3cccs3)cc2)cc1,-20.8,-23.6,5.7,-9.2,4.5,·
O=[N+]([O-])c1ccc(-c2ccc(C=Nc3cccc4ccccc34)o2)cc1,10.3,3.9,15.6,5.9,32.9,·
COc1ccc(N2CCN(C(=O)Nc3ccccc3C)CC2)cc1,8.3,-1.8,-14.2,6.6,20.1,·
COc1ccc2nc(SCCN(C)C)[nH]c2c1,7.5,11.7,-24.7,7.7,22.7,·
Cc1oc2c(c1C(=O)O)C(=O)c1ccccc1C2=O,15.2,13.5,-14.1,4.6,3.1,·
CN1CCc2c(sc3nc(NCCO)n(-c4cccc(Cl)c4)c(=O)c23)C1,-8.7,3.6,9.9,3.0,3.0,·
CCC(=O)c1ccc(N2CCCC2)c(F)c1,7.7,8.3,23.3,6.1,30.8,·
Cc1ccc(N2C(=O)CC(SCC(=O)Nc3ccc(S(N)(=O)=O)cc3)C2=O)cc1 (stereo not drawn),23.9,1.1,4.2,28.6,29.3,·
CCN(CC(=O)Nc1ccccc1OC)C(=O)c1ccc2[nH]c3c(c2c1)CC(C)CC3 (stereo not drawn),40.5,26.7,·,16.8,19.9,·
COc1cc(/C=C/C(=O)OCC(=O)NCc2ccc(F)cc2)ccc1O,-2.5,1.5,-0.2,-3.7,8.1,·
CC(CC(=O)Nc1ccc(Cl)c([N+](=O)[O-])c1)c1ccccc1 (stereo not drawn),34.8,42.3*,-11.7,37.6,10.4,-13.9
COc1cccc(CN2CC(C(=O)NCCN3CCOCC3)CCC2=O)c1 (stereo not drawn),-5.8,-3.7,13.8,5.5,5.0,·
O=C(C1CC1)N1CCc2cc(Br)cc(S(=O)(=O)N3CCCCCC3)c21,-32.7,47.2*,·,-1.5,0.7,-65.9
COc1ccc(N=Cc2nc(-c3ccccc3)oc2OC(=O)c2ccccc2)cc1,42.7,50.3*,3.4,39.9,24.6,32.1*
Cc1ccc(-n2ncc(-c3nn[nH]n3)c2N)cc1,11.8,8.6,-2.9,9.5,14.2,·
C/C(=N\NC(=S)NCc1ccccc1)c1ccc2ccccc2c1,43.8,53.7*,-41.1,38.8,26.7,-12.1
Cc1ccc(C(=O)NCc2ccc3c(c2)OCO3)c(C)c1,4.1,66.9*,-5.4,-4.4,27.0,8.4
SMILES,tim23-1 inh,TIM10 inh,PfHsp90 yeast 2,tim10-1 inh,NALP3 yeast inh,tim10 confirm
Cc1cc(OCc2cccc(S(=O)(=O)N3CCOCC3)c2)ccc1Cl,34.6,49.5*,-2.0,18.7,-30.7,26.2
Cc1ccc2c(c1)C(=O)C(=O)N2CC(=O)OC(C)C,14.6,5.6,14.7,19.4,7.2,·
Cc1ccccc1NCC(=O)N/N=C/c1c[nH]c2ccccc12,35.3,46.7*,15.0,26.9,14.9,8.4
Cc1ccc(/C=N/NC(=O)c2nnn(-c3nonc3N)c2CNc2ccccc2)cc1,15.9,-9.7,2.4,15.4,10.8,·
Cc1ccc(S(=O)(=O)Nc2nccs2)cc1[N+](=O)[O-],12.0,0.1,16.0,-15.6,-1.9,·
O=C(Nc1ccc(Cl)cc1)c1ccc(S(=O)(=O)N2CCOCC2)cc1,10.1,0.7,-65.2,3.3,20.4,·
O=C(/C=C/c1cccc(Br)c1)NCC1CCCCC1,21.6,41.1*,-35.7,25.6,17.2,33.4*
C/C=C(\C)C(=O)OC1c2c(ccc3ccc(=O)oc23)OC(C)(C)C1OC(C)=O (stereo not drawn),43.1,48.5*,3.0,28.6,9.8,29.1*
Cc1ccc(Nc2nc(-c3sc(C)nc3C)cs2)cc1,47.7,45.6*,-42.6,23.0,31.2,49.2*
COc1cccc(-c2sc3cc(OC)c(OC)cc3c2-c2ccc(OCCN3CCCCC3)cc2)c1,42.6,19.7,10.3,13.7,·,·
CCNC(=O)N(CCOC)CC1CCCN(C2Cc3ccccc3C2)C1 (stereo not drawn),-6.6,51.0*,19.1,-15.1,17.3,-7.8
COc1ccc(-c2cc(C3CCN(c4cc(Cl)nc(N)n4)CC3)[nH]n2)cc1,37.9,42.9*,27.6,15.9,14.8,27.7
COc1cc(/C=C(/C(=O)c2cccs2)c2nc3ccccc3[nH]2)ccc1O,24.6,43.2*,15.8,38.1,-7.8,33.6*
NC(=S)N/N=C/c1ccc2ccccc2c1,30.5,40.3*,10.0,24.4,22.3,27.7
O=C1C(c2ccnc3ccccc23)=C(O)c2ccccc21,23.4,54.9*,24.0,13.4,10.4,38.1*
O=C(CSc1ccc(Br)cc1)Nc1cccc(S(=O)(=O)N2CCOCC2)c1,23.8,9.1,·,5.0,22.5,·
COC(=O)C1=C(C)N(c2ccc(C)c(C)c2)/C(=C/c2cccs2)C1=O,39.9,50.2*,-3.9,23.0,18.8,46.6*
CN1CCN(c2nc(-c3cccnc3)nc3ccccc23)CC1,9.6,-1.4,-15.6,8.8,16.2,·
O=C(Nc1ccc(S(=O)(=O)N2CCOCC2)cc1)c1ccc(Cl)s1,32.5,40.9*,-0.8,36.0,7.6,30.4
CC(=O)Nc1cccc(C(=O)/C=C/c2ccc(C)cc2)c1,40.2,24.1,-3.2,24.9,36.4,·
Cc1nc2ccc([N+](=O)[O-])cc2[nH]1,11.8,-8.0,18.8,0.9,-1.6,·
CC(C)CCNC(=O)c1cccc(C(=O)NCCC(C)C)c1,8.5,0.1,4.1,17.8,13.7,·
COc1cccc(-c2sc3ccccc3c2-c2ccc(OCCN(C)C)cc2)c1,-0.7,50.0*,37.6,-8.1,46.9,52.2*
CC(=O)c1ccc2noc(-c3ccccc3)c2c1,3.7,-4.6,4.9,-4.8,19.1,·
COc1cccc2cc(-c3n[nH]c(=S)n3C)oc12,27.6,41.5*,-0.9,38.0,22.9,20.1
CSc1ccc(S(=O)(=O)Nc2ccc3c4c(cccc24)CC3)cc1,45.3,41.9*,·,29.6,2.9,19.9
Cc1cccc(N2C(=O)CN(Cc3sccc3C)C2=S)c1,39.7,30.5,-17.4,21.3,15.6,·
CC1(C)CC(=O)C2=C(C1)c1c(ccc3ccccc13)NC2c1cc([N+](=O)[O-])cc([N+](=O)[O-])c1O (stereo not drawn),22.2,26.9,-24.5,34.1,17.7,·
CCc1nnc(N/N=C/c2cc(Br)c(O)cc2O)n1N,4.0,2.0,-8.1,5.3,-4.7,·
O=C(CN(C(=O)c1csnn1)c1ccccc1F)NCc1ccccc1,12.0,-14.1,26.1,11.1,14.7,·
